# Test results reported in PubChem BioAssay (NCATS).
# Results filed as inconclusive are left out. Unmarked numbers belong to inactive results. The source made the active and inactive calls. Calls come from the whole dose curve.
# Target: Retinoic acid receptor RXR-alpha (Homo sapiens) (UniProt P19793)
# Assay: qHTS assay for small molecule agonists of retinoid X receptor alpha signaling (AID 588544)
# Conditions: HEK293T RXRa-UAS-bla, beta-lactamase reporter, 18 h; series mostly up to 76.7 µM; activation: at the top concentration
# Excerpt: NIH Chemical Genomics Center [NCGC] U.S. Environmental Protection Agency [EPA] National Institutes of Environmental Health Sciences [NIEHS] National Toxicology Program [NTP] NCGC Assay Overview The Retinoid X receptor (RXR), a nuclear hormone receptor is expressed in liver, spleen, placenta, epidermis, central nervous system. These receptors are able to form homo and heterodimers with other nuclear receptors and due to this heterodimerizing ability, RXR functions as master regulators producing diverse physiological effects. Three subtypes of RXR exist; alpha, beta and gamma. Retinoid X receptor alpha (RXR-alpha) has potential roles in metabolic signaling pathways, skin alopecia, dermal cysts, cardiac development, insulin sensitization etc. Therefore screening environmental chemicals on RXR-alpha signaling can be used for the studies focused on such therapeutic applications.
# NCGC Assay Protocol Summary Using a beta-lactamase reporter-gene under control of Retinoid X receptor--alpha (RXR-alpha) response element, a cell-based assay [GeneBLAzer (RXR-alpha -UAS-bla assay developed by Invitrogen] was used to measure RXR-alpha ligands signaling. GeneBLAzer RXR-alpha -UAS-bla HEK293T cells were used with assay medium containing 2% charcoal-stripped FBS. The assay was performed in clear bottom black Greiner 1536-well plates. 9-cis-retinoic acid was used in the screen as the positive control. Library compounds were measured for their ability to stimulate the reporter gene activity. Compounds were screened in a titration series in 1536-well format. The fluorescence intensity (405 nm excitation, 460/530 nm emission) was measured using an EnVision plate reader. Data was normalized relative to 9-cis-retinoic acid control (500 nM, 100%), and DMSO only wells (basal, 0%). Concentration-response titration points for each compound were fitted to the Hill equation yielding concentrations of half-maximal stimulation (EC50) and maximal response (efficacy) values. qHTS protocol for RXR-alpha beta-lactamase assay in agonist mode [Step] [Parameter] [Value] [Description] 1. Reagent; 6 uL; 2500 cells/well 2. Incubation; 37 C for 4 hrs 3. Compounds; 23 nL; 0.59 nM to 92 uM 4. Controls (9-cis-retinoic acid); 23 nL, - One column with dose response, start 38 uM, 1:3 dilutions in duplicates - Final concentrations of 500 nM and 50 nM in two columns 5. Incubation; 37 C for 18 hrs 6. Detection reagent; 1 uL of CCF4-dye 7. Incubation; RT for 2 hrs 8. Detection; Fluorescence; Envision plate reader
# Sequence of Retinoic acid receptor RXR-alpha (Homo sapiens) (P19793 whole entry, looked up): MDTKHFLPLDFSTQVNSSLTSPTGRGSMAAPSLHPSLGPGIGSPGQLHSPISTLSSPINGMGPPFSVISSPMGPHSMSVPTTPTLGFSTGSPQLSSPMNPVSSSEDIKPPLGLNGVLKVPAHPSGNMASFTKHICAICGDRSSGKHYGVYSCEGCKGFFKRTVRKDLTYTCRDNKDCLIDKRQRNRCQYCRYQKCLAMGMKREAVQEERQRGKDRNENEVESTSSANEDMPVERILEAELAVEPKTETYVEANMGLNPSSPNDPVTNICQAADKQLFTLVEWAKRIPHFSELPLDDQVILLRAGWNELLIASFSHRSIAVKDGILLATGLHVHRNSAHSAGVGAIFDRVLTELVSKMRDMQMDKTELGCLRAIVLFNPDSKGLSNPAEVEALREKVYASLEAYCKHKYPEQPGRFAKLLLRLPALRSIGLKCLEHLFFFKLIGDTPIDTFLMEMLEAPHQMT
SMILES,activation,outcome
C=C(C)C1CC=C(C)C(O)C1 (stereo not given),1.35%,–
CC(C)=CCCC(C)CCO (stereo not given),–,inactive
O=C(/C=C/c1ccc(O)c(O)c1)O[C@@H](C(=O)O)[C@@H](OC(=O)/C=C/c1ccc(O)c(O)c1)C(=O)O,-4.24%,–
CCCCC(CC)CN (stereo not given),–,inactive
CCC(O)OC(O)CC (stereo not given),–,inactive
CCCCCCCCCCCCCC(=O)O,–,inactive
CC12CCC(CC1=O)C2(C)C (stereo not given),–,inactive
CCO[Si](CCCN)(OCC)OCC,–,inactive
C1OCOCO1,-0.112%,–
Clc1cc(Cl)c(Cl)cc1Cl,–,inactive
C[Si](C)(C)O[Si](C)(C)O[Si](C)(C)C,25.4%,–
O=C(O)CCCCCCCCC(=O)O,-1.03%,–
c1ccc2c(c1)c1cccc3ccc4cccc2c4c31,–,inactive
O=NO,–,inactive
Cc1cccc([N+](=O)[O-])c1C,–,inactive
COC(=O)c1ccc(C=O)cc1,–,inactive
C=CCc1ccc(OC)c(OC)c1,–,inactive
Nc1ccc(S(=O)(=O)O)cc1,–,inactive
CC1=CC(C)(C)Nc2ccccc21,–,inactive
O[C@@H]([C@H](O)[C@@H](O)CBr)[C@@H](O)CBr,4.91%,–

SMILES,activation,outcome
Cc1ccc([N+](=O)[O-])c(C)c1,–,inactive
CN(C)CCCCCCN(C)C,16.6%,–
O=[N+]([O-])c1cccc(Cl)c1Cl,–,inactive
CC1(C)CC(N=C=O)CC(C)(CN=C=O)C1 (stereo not given),–,inactive
CC(=O)OC/C=C(\C)CCC=C(C)C,–,inactive
O=C(O)c1ccc(O)cc1O,–,inactive
C=CC(=C)CCC=C(C)C,5.06%,–
Cc1ccccc1C,–,inactive
O=C(O)c1ccccc1,2.13%,–
O=C(O[C@@H]1Cc2c(O)cc(O)cc2O[C@@H]1c1cc(O)c(O)c(O)c1)c1cc(O)c(O)c(O)c1,-9.03%,–
CCO,-4.26%,–
CCCCOCCO,–,inactive
O=C1CCc2ccccc2O1,-2.23%,–
O=C(O)CC(C(=O)O)C(CC(=O)O)C(=O)O (stereo not given),–,inactive
C/C=C\c1ccc(OC)cc1,8.42%,–
Cc1c(N=C=O)cccc1N=C=O,–,inactive
CCCCCCCCCCCCCCC1CO1 (stereo not given),–,inactive
Cc1ccc(N)c([N+](=O)[O-])c1,–,inactive
c1ccc2c(c1)[nH]c1ccccc12,–,inactive
c1ccc2scnc2c1,0.678%,–
